Test results from PubChem BioAssay (EPA / NIEHS).
Results filed as inconclusive are left out. Active and inactive are the calls of the source. How the source made its calls: active means hit-call score of the fitted dose curve at least 0.9, where 1 is the maximum; inconclusive means response in the unintended direction; inactive means score below 0.9.

biological target: human CYP1A1, CYP1A1 (gene 1543) (UniProt P04798); test: NVS_ADME_hCYP1A1: NovaScreen (NVS) CYP450-related Enzyme Activity (ADME) Assay for human CYP1A1 (AID 2283100)
Protocol: NVS_ADME_hCYP1A1 is a biochemical, single-readout assay that uses extracted gene-proteins in a cell-free assay. Measurements were taken 1 hour after chemical dosing in a 96-well plate.NVS_ADME_hCYP1A1 is one of one assay component(s) measured or calculated from the NVS_ADME_hCYP1A1 assay. It is designed to make measurements of enzyme activity, a form of enzyme reporter, as detected with fluorescence intensity signals by Fluorescence technology.Data from the assay component NVS_ADME_hCYP1A1 was analyzed into 1 assay endpoint. This assay endpoint, NVS_ADME_hCYP1A1, was analyzed in the positive analysis fitting direction relative to Acetonitrile as the negative control and baseline of activity. Using a type of enzyme reporter, loss-of-signal activity can be used to understand changes in the enzymatic activity as they relate to the gene CYP1A1. Furthermore, this assay endpoint can be referred to as a primary readout, because this assay has produced multiple assay endpoints where this one serves a enzymatic activity function. To generalize the intended target to other relatable targets, this assay endpoint is annotated to the cyp intended target family, where the subfamily is xenobiotic metabolism.
Binding assays used specific radioligands (tritiated, iodinated) with non-radioactive competitive displacement ligands in agonist or antagonist protocols (as indicated) and various reference compounds and inhibitors to titrate specific binding to receptors and transporters. Most enzyme assays (CYPs, kinases, phosphatases, proteases, HDACs) used recombinant protein and specific substrates (fluorescence mostly, some colorimetric and radioactive) and inhibitors, followed by a biochemical separation of substrate and product. All assays for the biochemical HTS were initially run in duplicate at a single concentration (10 uM for CYP450 assays and 25 uM for all others). Assay-chemical combinations meeting a pre-defined threshold (e.g., 30% inhibition and other criteria defined below) were then run in singleton concentration-response format with maximum concentration of 20 uM for CYPs and 50 uM for all others. Each assay was run with positive and negative controls, and concurrent controls on every plate. The follow-up (secondary) screen tested active chemical-pairs in concentration series, as well as a few additional assays not tested in the primary screen, some selected negative inactives, and several cases re-run in the concentration series for confirmatory purposes.

human CYP1A1, CYP1A1 (gene 1543), sequence (P04798 whole entry, looked up): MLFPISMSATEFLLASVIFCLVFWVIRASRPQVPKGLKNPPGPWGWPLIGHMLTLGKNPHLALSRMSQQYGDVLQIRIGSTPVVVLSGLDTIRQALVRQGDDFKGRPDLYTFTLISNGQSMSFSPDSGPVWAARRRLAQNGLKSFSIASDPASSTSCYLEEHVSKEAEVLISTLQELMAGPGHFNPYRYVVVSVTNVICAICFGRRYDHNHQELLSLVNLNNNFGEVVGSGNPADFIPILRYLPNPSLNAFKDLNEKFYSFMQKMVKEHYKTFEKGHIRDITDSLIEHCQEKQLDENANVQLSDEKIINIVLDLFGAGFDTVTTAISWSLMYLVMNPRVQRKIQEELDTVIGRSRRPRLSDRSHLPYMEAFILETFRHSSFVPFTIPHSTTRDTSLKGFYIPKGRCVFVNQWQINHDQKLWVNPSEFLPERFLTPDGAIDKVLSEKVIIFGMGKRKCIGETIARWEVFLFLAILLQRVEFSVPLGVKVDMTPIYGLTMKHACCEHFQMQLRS

outcome, inactive:
CC(C)(O)c1coc(S(=O)(=O)NC(=O)Nc2c3c(cc4c2CCC4)CCC3)c1
O=C(O)c1cc(N=Nc2ccc(S(=O)(=O)Nc3ccccn3)cc2)ccc1O
CCOC(=O)COc1ccc2c(c1)CC(NCC(O)c1cccc(Cl)c1)CC2 (stereo unspecified)
CC(C)=CCCC(C)CCO (stereo unspecified)
CCc1cc(SCc2sc(-c3ccc(C(F)(F)F)cc3)nc2CN2CCN(c3ccc(OC)cc3)CC2)ccc1OCC(=O)O
CN(C)c1ccc(Cc2ccc(N(C)C)cc2)cc1
Fc1ccccc1[C@@H](F)COC1CCC(Nc2ncnc3[nH]ncc23)CC1 (stereo partly specified)
CC(=O)OCCC(C)C

AC50, active:
Cc1c(-c2cccnc2)c2ccccc2n1CCCCC(=O)O 4.39 µM
Cc1[nH]cnc1C[C@H]1CCc2c(C)c3ccccc3n2C1=O 3.83 µM
Oc1ccc2c(c1)-c1ccccc1C2 6.18 µM
